Measurements from PubChem BioAssay (Tox21).
Results filed as inconclusive are left out. Activity calls are given as the source filed them. Unless noted, calls come from the whole dose curve; as a rule, active = well fitted curve in the direction sought with a large enough effect in the repeat runs; inconclusive = weak or mixed curves; inactive = no such curve, though single readings can be large; an effect the other way counts as inactive or inconclusive.

Legend:
[1] = qHTS assay to identify small molecule agonists of the sonic hedgehog signaling (Shh) pathway (AID 1259368; calls by dose curve;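 note: NIH/3T3-derived 3T3Gli1-Luc cells carrying a stable Gli1-driven firefly luciferase reporter; series mostly up to about 92 µM; nearly all actives have a fitted effect of over 15% in size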)
Procedure, shortened: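 Cells of a mouse NIH/3T3 clone stably expressing luciferase under the Gli1 transcriptional response element are exposed to test chemicals for 24 hr at 37 C. Pathway activation is detected as a rise in luminescence.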

[2] = qHTS assay to identify small molecule agonists of the androgen receptor (AR) signaling pathway in the presence of an antagonist - cell viability counter screen (AID 1259379);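 note: MDA-kb2 human breast cancer cells carrying an MMTV luciferase reporter; series mostly up to about 92 µM; nearly all actives have a fitted effect of over 25% in size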
Procedure, shortened: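 Cytotoxicity is assessed by CellTiter-Fluor in MDA-kb2 cells carrying an MMTV-driven luciferase reporter. Cells receive 3.0uM nilutamide plus compounds at 15 concentrations and incubate 16 hr at 37C without CO2 before fluorescence reading.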

[3] = qHTS assay to identify small molecule agonists of the estrogen receptor beta (ER-beta) signaling pathway - cell viability counter screen (AID 1259380); note: nearly all actives have a fitted effect of over 30% in size
Procedure, shortened: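 Cytotoxicity is measured in parallel with the reporter screen: after 16 hr compound exposure at 37C and a 2 hr LiveBLAzer step, CellTiter-Glo is added to the same ER-beta-UAS-bla HEK293T wells and luminescence read after 30 min.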

[4] = molecular target: Androgen receptor (Homo sapiens) (UniProt P10275); test: qHTS assay to identify small molecule agonists of the androgen receptor (AR) signaling pathway in the presence of an antagonist (AID 1259381; calls by dose curve; note: nearly all actives have a fitted effect of over 15% in size)
Sequence of Androgen receptor (Homo sapiens) (P10275 whole entry, looked up): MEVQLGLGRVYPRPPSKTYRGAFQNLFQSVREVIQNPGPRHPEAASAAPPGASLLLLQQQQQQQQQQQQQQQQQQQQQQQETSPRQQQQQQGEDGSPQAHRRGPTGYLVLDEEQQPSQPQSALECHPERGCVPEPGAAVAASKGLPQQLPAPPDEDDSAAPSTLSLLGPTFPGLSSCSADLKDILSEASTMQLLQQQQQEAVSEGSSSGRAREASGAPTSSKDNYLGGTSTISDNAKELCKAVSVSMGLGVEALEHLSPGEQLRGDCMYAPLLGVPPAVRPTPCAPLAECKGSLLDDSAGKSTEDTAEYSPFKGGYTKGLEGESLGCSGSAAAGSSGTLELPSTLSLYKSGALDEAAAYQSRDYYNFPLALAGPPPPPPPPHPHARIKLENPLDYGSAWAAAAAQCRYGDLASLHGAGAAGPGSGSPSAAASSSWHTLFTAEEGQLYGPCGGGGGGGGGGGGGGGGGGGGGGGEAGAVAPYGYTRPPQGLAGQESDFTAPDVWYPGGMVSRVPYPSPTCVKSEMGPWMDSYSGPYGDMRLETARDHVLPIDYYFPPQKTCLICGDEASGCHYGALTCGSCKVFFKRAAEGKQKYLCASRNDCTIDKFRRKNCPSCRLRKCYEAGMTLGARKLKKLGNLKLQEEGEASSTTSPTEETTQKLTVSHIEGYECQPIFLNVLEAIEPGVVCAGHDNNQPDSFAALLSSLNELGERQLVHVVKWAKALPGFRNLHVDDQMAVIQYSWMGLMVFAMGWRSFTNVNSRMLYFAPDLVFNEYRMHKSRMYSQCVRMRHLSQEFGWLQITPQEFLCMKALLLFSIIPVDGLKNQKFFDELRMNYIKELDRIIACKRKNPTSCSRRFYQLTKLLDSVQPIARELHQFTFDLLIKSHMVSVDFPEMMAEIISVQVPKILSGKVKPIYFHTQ
Procedure, shortened: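 Agonist-mode confirmation screen: human MDA-kb2 cells stably expressing luciferase under an MMTV promoter bearing AR and GR response elements, co-treated with 3.0uM nilutamide (final). Luminescence measured after 16hr compound incubation.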

[5] = qHTS assay to identify small molecule antagonists of the estrogen receptor beta (ER-beta) signaling pathway - cell viability counter screen (AID 1259382); note: series mostly up to about 92 µM; nearly all actives have a fitted effect of over 55% in size
Procedure, shortened: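 Cytotoxicity counter screen multiplexed with the beta-lactamase antagonist assay: GripTite HEK293T ER-beta-bla cells were treated 16 hr with test chemicals in the presence of 1nM 17-beta-estradiol, and viability was measured by CellTiter-Glo.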

[6] = molecular target: Estrogen receptor (Homo sapiens) (UniProt P03372); test: qHTS assay to identify small molecule agonists of the estrogen receptor alpha (ER-alpha) signaling pathway in the presence of an antagonist (AID 1259383; calls by dose curve; note: top concentration of the series differs between compounds; nearly all actives have a fitted effect of over 15% in size)
Sequence of Estrogen receptor (Homo sapiens) (P03372 whole entry, looked up): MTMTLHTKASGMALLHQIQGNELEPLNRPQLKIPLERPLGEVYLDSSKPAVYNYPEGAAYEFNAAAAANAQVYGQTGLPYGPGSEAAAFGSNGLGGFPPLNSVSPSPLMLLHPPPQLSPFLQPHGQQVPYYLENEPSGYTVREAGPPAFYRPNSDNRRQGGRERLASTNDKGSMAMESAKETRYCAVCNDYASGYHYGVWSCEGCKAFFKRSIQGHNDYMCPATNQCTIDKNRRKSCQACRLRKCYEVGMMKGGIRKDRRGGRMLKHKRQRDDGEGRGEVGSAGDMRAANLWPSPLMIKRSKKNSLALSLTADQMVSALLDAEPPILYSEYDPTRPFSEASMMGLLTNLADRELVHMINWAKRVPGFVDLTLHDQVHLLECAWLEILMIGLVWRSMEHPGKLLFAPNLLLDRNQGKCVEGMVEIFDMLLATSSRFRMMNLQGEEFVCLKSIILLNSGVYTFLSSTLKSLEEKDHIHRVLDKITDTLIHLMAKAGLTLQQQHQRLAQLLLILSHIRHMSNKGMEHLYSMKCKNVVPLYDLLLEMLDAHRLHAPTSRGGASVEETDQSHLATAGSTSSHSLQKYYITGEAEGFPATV
Procedure, shortened: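 Agonist-mode confirmation in the presence of the ER antagonist ICI-182,780 at 10.0nM final. Breast-derived VM7Luc4E2 reporter cells were exposed to compounds for 22hr, and ERE-driven luciferase was quantified by luminescence.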

[7] = qHTS assay to identify small molecule agonists or antagonists of the thyroid stimulating hormone receptor (TSHR) signaling pathway - wild type cell line counter screen (AID 1259384; calls by dose curve)
Procedure, shortened: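 Wild-type Hek293 cells, 800/well, 18 h at 37C, then compound with Ro20-1724 for 30 min RT. cAMP by HTRF (cAMP-d2/anti-cAMP cryptate), 1 h RT, fluorescence read. 15 concentrations, triplicates.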

[8] = molecular target: Thyrotropin receptor (Homo sapiens) (UniProt P16473); test: qHTS assay to identify small molecule antagonists of the thyroid stimulating hormone receptor (TSHR) signaling pathway (AID 1259385; calls by dose curve; note: nearly all actives have a fitted effect of over 20% in size)
Sequence of Thyrotropin receptor (Homo sapiens) (P16473 whole entry, looked up): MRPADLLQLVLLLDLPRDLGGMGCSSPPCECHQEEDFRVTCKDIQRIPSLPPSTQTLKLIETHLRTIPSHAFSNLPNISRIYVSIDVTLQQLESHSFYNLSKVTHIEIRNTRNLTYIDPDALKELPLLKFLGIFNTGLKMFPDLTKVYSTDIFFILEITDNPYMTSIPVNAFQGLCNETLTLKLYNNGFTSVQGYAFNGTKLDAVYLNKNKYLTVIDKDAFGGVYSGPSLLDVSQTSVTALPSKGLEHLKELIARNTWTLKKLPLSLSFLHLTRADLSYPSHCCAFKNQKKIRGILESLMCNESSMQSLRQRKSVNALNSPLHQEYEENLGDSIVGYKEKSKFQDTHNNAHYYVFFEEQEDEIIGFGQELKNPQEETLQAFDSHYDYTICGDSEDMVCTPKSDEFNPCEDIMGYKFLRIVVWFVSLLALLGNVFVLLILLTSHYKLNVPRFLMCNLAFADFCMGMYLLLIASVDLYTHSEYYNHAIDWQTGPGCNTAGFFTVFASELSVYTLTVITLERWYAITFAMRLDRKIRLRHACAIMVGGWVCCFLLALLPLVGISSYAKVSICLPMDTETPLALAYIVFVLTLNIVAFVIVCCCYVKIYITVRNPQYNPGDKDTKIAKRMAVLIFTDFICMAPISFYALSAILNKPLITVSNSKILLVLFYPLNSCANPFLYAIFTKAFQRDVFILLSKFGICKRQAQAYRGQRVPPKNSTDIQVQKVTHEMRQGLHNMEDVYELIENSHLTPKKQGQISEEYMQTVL
Procedure, shortened: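 TSHR-HEK293 cells (800/well) plated 18 h, then compounds with Ro20-1724 and TSH at 1.5 ng/mL final, 30 min at room temperature. cAMP quantified by HTRF (cAMP-d2/anti-cAMP-cryptate, 1 h); 15 concentrations in triplicate.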

[9] = qHTS assay to identify small molecule agonists of the estrogen receptor alpha (ER-alpha) signaling pathway in the presence of an antagonist - cell viability counter screen (AID 1259386);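 note: series mostly up to about 92 µM; cells exposed to compounds for 22 h at 37 °C before the viability read; nearly all actives have a fitted effect of over 30% in size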
Procedure, shortened: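 Cytotoxicity was measured in parallel with the ERE-luciferase agonist screen, in the same wells. The cells were VM7Luc4E2, which endogenously express ER-alpha, and treatment was with compounds plus 10.0nM ICI-182,780 for 22hr.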

[10] = molecular target: Progesterone receptor (Homo sapiens) (UniProt P06401); test: qHTS assay to identify small molecule antagonists of the progesterone receptor (PR) signaling pathway (AID 1346795; active = well fitted inhibition curve with a large enough effect in the signal ratio in the repeat runs, not every such curve was filed as active; the % refers to the signal ratio)
Sequence of Progesterone receptor (Homo sapiens) (P06401 whole entry, looked up): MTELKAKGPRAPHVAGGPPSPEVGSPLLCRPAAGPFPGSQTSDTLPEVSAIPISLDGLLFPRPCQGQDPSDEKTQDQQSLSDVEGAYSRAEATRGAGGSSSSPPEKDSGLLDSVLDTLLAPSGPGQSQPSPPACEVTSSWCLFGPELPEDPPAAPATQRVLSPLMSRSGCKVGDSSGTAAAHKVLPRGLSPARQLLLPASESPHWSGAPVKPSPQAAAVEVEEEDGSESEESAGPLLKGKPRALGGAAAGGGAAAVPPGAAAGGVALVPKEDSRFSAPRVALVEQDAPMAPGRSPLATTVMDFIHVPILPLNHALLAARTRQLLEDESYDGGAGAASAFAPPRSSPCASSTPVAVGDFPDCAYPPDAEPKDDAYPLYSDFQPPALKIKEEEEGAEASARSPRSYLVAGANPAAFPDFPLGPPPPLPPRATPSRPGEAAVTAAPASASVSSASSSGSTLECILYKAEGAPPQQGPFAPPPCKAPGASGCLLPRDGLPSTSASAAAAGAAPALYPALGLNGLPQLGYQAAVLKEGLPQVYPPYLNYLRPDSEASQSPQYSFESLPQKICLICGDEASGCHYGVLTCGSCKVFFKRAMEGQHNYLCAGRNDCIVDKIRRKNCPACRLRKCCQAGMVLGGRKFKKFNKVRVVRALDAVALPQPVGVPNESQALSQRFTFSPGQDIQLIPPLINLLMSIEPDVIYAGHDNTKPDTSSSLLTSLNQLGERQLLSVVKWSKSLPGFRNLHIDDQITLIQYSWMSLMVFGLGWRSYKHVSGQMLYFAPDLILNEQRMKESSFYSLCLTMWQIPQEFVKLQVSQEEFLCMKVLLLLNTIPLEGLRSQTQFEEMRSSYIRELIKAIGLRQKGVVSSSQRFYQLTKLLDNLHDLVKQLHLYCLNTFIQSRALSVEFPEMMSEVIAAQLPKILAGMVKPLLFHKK
Procedure, shortened: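 PR-UAS-bla HEK293T cells with beta-lactamase reporter under UAS control, in 2% charcoal-stripped FBS, treated with compounds plus 1 nM promegestone (R5020, final) for 16 hr at 37C. Read-out: FRET beta-lactamase substrate fluorescence after 2 hr at room temperature.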

[11] = qHTS assay to identify small molecule antagonists of the progesterone receptor (PR) signaling pathway - cell viability counter screen (AID 1346798); note: series mostly up to about 92 µM; nearly all actives have a fitted effect of over 50% in size
Procedure, shortened: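 PR-UAS-bla HEK293T cells, 3,000/well in 2% charcoal-stripped FBS medium, dosed with compounds plus R5020 agonist and incubated 16 h at 37C. Viability then measured in the same wells by CellTiter-Glo luminescence after 30 min at RT.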

[12] = qHTS assay to identify small molecule agonists of the progesterone receptor (PR) signaling pathway - cell viability counter screen (AID 1346799; calls by dose curve; note: nearly all actives have a fitted effect of over 45% in size)
Procedure, shortened: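 Counter screen in the PR-UAS-bla HEK293T wells (2% charcoal-stripped FBS, 16 h compound exposure at 37 C) after the bla read. CellTiter-Glo added, 30 min at room temperature, luminescence read as cell viability.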

[13] = qHTS assay to identify small molecule agonists of the TGF-beta/Smad signaling pathway (AID 1346859; active = well fitted activation curve with a large enough effect in the signal ratio in the repeat runs, not every such curve was filed as active; the % refers to the signal ratio; note: series mostly up to about 77 µM)
Procedure, shortened: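 SBE-bla HEK293T cells plated overnight, then compound exposure for 5 h at 37 C. Beta-lactamase reporter read with LiveBLAzer B/G FRET substrate after 2 h at room temperature, fluorescence at 405 nm excitation, 460/530 nm emission.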

[14] = molecular target: Progesterone receptor (Homo sapiens) (UniProt P06401); test: qHTS assay to identify small molecule agonists of the progesterone receptor (PR) signaling pathway (AID 1346784; calls by dose curve; note: nearly all actives have a fitted effect of over 30% in size)
Procedure, shortened: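 PR-UAS-bla HEK 293T cells (beta-lactamase reporter under UAS) in 2% charcoal-stripped FBS, dosed with 23 nL compound after 6 hr, incubated 16hr at 37C. LiveBLAzer B/G FRET substrate added, fluorescence read after 2 hours.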

[15] = qHTS assay to identify small molecule antagonists of the TGF-beta/Smad signaling pathway - cell viability counter screen (AID 1346824); note: nearly all actives have a fitted effect of over 50% in size
Procedure, shortened: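 SBE-bla HEK 293T cells, incubated overnight, then compound plus 0.25 ng/mL TGF-beta1 (stock added) for 5 hr at 37 C. Viability was read in the same wells by CellTiter-Glo luminescence after 30 min at room temperature.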

[16] = qHTS assay to identify small molecule agonists of the TGF-beta/Smad signaling pathway - cell viability counter screen (AID 1346829); note: top concentration of the series differs between compounds; nearly all actives have a fitted effect of over 45% in size
Procedure, shortened: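 Compound-treated SBE-bla HEK 293T cells (5 hr, 37 C) were assessed for viability with CellTiter-Glo in parallel with the reporter read.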

[17] = molecular target: Estrogen receptor beta (Homo sapiens) (UniProt Q92731); test: qHTS assay to identify small molecule agonists of the estrogen receptor beta (ER-beta) signaling pathway (AID 1259377; active = well fitted activation curve with a large enough effect in the signal ratio in the repeat runs, not every such curve was filed as active; the % refers to the signal ratio)
Sequence of Estrogen receptor beta (Homo sapiens) (Q92731 whole entry, looked up): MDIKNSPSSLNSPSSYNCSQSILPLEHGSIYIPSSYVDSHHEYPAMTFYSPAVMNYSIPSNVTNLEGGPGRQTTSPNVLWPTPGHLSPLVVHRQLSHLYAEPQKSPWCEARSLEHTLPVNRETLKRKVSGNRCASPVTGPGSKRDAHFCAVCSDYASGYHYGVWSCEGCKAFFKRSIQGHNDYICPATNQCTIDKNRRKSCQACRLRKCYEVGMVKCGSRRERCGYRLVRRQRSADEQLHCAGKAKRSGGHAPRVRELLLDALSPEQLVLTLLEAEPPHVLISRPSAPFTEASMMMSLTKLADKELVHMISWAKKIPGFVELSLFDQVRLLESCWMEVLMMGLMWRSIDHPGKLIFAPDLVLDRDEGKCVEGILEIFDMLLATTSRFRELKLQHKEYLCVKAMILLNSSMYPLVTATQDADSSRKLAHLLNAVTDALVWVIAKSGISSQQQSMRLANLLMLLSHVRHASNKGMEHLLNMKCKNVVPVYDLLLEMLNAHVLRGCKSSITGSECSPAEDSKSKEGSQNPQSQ
Procedure, shortened: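 ER-beta-UAS-bla HEK293T cells in medium with 2% charcoal-stripped FBS were exposed to compounds for 16 h at 37C. Beta-lactamase reporter activity was read as fluorescence after 2 h with LiveBLAzer B/G FRET substrate at room temperature.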

[18] = molecular target: Estrogen receptor beta (Homo sapiens) (UniProt Q92731); test: qHTS assay to identify small molecule antagonists of the estrogen receptor beta (ER-beta) signaling pathway (AID 1259378; active = well fitted inhibition curve with a large enough effect in the signal ratio in the repeat runs, not every such curve was filed as active; the % refers to the signal ratio)
Procedure, shortened: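 ER-beta-UAS-bla HEK293T cells in 2% charcoal-stripped FBS medium treated with compound plus 1nM final 17-beta-estradiol for 16 hr at 37C. Beta-lactamase reporter read by FRET substrate fluorescence after 2 hours at room temperature.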

[19] = molecular target: Thyrotropin-releasing hormone receptor (Homo sapiens) (UniProt P34981); test: qHTS assay to identify small molecule antagonists of the thyrotropin-releasing hormone receptor (TRHR) signaling pathway (AID 1346877; active = well fitted inhibition curve with a large enough effect in the repeat runs, not every such curve was filed as active; note: series mostly up to about 51 µM)
Sequence of Thyrotropin-releasing hormone receptor (Homo sapiens) (P34981 whole entry, looked up): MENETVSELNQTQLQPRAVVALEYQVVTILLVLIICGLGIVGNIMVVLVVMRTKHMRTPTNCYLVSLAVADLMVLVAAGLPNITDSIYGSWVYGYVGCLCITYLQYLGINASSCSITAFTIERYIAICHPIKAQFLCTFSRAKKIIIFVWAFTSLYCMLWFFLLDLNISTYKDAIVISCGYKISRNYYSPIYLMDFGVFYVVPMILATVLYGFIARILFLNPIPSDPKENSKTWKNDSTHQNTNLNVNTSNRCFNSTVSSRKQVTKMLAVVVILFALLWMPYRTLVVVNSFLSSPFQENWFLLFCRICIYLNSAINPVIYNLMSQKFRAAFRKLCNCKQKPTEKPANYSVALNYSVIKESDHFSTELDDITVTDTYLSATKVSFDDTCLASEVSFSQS
Procedure, shortened: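 Antagonism is measured as suppression of the calcium response to 1 nM TRH in TRHR-HEK293 cells that have been dye-loaded for 2 h at 37 °C after overnight plating. Each compound is tested at 15 concentrations in triplicate.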

Measured: Potency

CCCCNC(=O)NCCCC
not listed: [14] | [15] | [16] | [17] | [18] | [19]
inactive: all other assays above

CCN(CC)CCOCCOC(=O)C1(c2ccccc2)CCCC1
not listed: [4] | [9] | [11] | [13] | [17] | [18] | [19]
inactive: all other assays above

C=C(C)CS(=O)(=O)O
not listed: [17] | [18] | [19]
inactive: all other assays above

COCCc1ccc(OCC(O)CNC(C)C)cc1 (stereo not given)
not listed: [4] | [6] | [19]
inactive: all other assays above

CC(C)(O)C#CC(C)(C)O
not listed: [4] | [17] | [18]
inactive: all other assays above

CCCCCSCCCCC
not listed: [4] | [13] | [16] | [17] | [18] | [19]
inactive: all other assays above

O=S(O)CO
not listed: [17]
inactive: all other assays above

CN1N=C(C(N)=O)CCC1=O
not listed: [17] | [18] | [19]
inactive: all other assays above

Cc1[nH]c(=O)c(C#N)cc1-c1ccc2nccn2c1
not listed: [4] | [6] | [17] | [18]
inactive: all other assays above
